Sampled rows, rich in hits. Any-hit rate of the full collection: about 3.5%.
MITF inh: MITF inhibitors, primary screen, biochemical, AlphaScreen, human | Microphthalmia-associated transcription factor (Homo sapiens), O75030 | AlphaScreen MITF homodimerization, bead proximity signal | 650,000 compounds, 0.91% hits | AID 1259374, 2018 | inhibition, % at 2.6 µM; in the data active = inhibition above about 50%;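 note: 0% = vehicle wells with protein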
TEAD-YAP block: TEAD-YAP interaction inhibition, primary screen, TEAD-YAP interaction inhibitor project, luminescence, HEK-TIYL cells | TEAD-Gal4/YAP UAS-luciferase luminescence | inhibition, % at 9.12 µM | AID 1259422, 2018 | 640,000 compounds, 1.4% hits; in the data active = inhibition above about 32%;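 note: 0% = median of test compound wells and 100% = reference inhibitor wells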
FBW7 activator: FBW7 E3 ligase activators, primary screen, biochemical, AlphaScreen, human; normalized activity (activation), % at 26.1 µM; AlphaScreen FBW7–phospho-cyclin E peptide binding, activator screen; 650,000 compounds, 0.13% hits; in the data active = normalized activity above about 1.9%;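 note: purified mutant Fbw7 with reduced substrate affinity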
Target sequence (Q969H0 whole entry, looked up): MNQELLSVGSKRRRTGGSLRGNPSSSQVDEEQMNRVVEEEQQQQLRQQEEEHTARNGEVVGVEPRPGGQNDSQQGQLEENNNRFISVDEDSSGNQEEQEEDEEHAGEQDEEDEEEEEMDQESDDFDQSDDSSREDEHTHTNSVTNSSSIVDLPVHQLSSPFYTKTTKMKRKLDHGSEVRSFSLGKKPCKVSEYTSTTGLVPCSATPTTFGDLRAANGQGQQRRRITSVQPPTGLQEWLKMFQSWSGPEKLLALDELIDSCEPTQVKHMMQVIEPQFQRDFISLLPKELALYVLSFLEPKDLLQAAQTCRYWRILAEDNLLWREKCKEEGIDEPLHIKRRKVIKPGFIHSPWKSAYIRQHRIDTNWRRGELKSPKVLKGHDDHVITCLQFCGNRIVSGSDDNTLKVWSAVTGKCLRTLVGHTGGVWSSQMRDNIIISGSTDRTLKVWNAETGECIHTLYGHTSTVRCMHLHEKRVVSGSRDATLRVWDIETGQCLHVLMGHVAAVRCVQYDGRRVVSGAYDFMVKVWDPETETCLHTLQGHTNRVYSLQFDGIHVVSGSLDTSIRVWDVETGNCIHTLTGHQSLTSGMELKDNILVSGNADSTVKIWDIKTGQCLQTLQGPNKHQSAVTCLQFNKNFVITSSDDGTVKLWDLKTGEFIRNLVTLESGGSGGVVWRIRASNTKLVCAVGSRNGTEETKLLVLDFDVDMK
GPR151 activ: activators of human GPR151, primary screen, cell-based, PathHunter beta-arrestin, luminescence | G-protein coupled receptor 151 (Homo sapiens), Q8TDV0 | PathHunter beta-arrestin GPR151 cells | activation, % at 11.2 µM | 650,000 compounds, 1% hits | AID 1508602, 2020; in the data active = activation above about 4.9%;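 note: 0% = median of compound wells and 100% = cells with positive control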
GPR151 confirm: GPR151 activators, triplicate retest, confirmation, cell-based, PathHunter beta-arrestin, luminescence; shares compounds with GPR151 activ; GPR151 PathHunter beta-arrestin cells, 90 min; % of EA-reagent control over plate median; activation, % at 11.2 µM; 6,700 tested, under 10 active; AID 1508609, 2020;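 active = mean percent activation across replicates above the confirmation screen cutoff of 4.91%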
GPR119 counter: GPR119 activators in beta-arrestin cells, counter-screen for GPR151 activator project, cell-based, PathHunter beta-arrestin, luminescence, triplicate; shares compounds with GPR151 activ; 90 min; 0 = compound-well median, 100 = enzyme-acceptor control; activation, % at 11.2 µM; 6,700 compounds, 0.3% hits; AID 1508611, 2020;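 active = mean percent activation in the counterscreen above 29.09%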;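 note: counterscreen on off-target GPR119 to flag nonselective hits from the GPR151 activator screen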
Numbers without * were called inactive; x = not tested or not shown.

SMILES	MITF inh	TEAD-YAP block	FBW7 activator	GPR151 activ	GPR151 confirm	GPR119 counter
COC(=O)C1=C(NC(=O)c2ccccc2Br)CCS1	0.4	0.7	-0.1	5.0*	-0.1	10.8
CCOC(=O)Cn1c(=O)oc2cc(S(=O)(=O)NC3CCCCCCC3)ccc21	-6.8	-5.1	-0.2	-0.4	x	x
CN1C(=O)/C(=c2\sc3nc(=O)c(Cc4ccccc4)nn3c2=O)c2ccccc21	15.3	3.4	0.1	5.5*	0.2	4.2
COc1ccc(CN2CCN(Cc3cccs3)C(CCO)C2)c(O)c1 (centres undefined)	-5.1	-14.3	-0.1	5.1*	-0.5	-7.8
CCn1c(SCC(=O)Nc2nccs2)nnc1-c1ccccc1O	1.6	-6.5	0.1	1.2	x	x
CC(=O)N1CCc2cc(NS(=O)(=O)c3ccc4ccccc4c3)ccc21	8.0	-5.2	-0.2	5.0*	0.7	2.7
COc1cc(OC)cc(C(=O)N2CCN(Cc3c[nH]c4ccccc34)CC2)c1	16.3	6.6	0.2	-0.6	x	x
O=C(OCC(=O)c1c[nH]c2ccccc12)c1ccc(OCC2CCCO2)cc1 (centres undefined)	-3.3	0.1	0.1	0.0	x	x
O=C1C(=O)N(CCN2CCOCC2)C(c2cccnc2)/C1=C(/O)c1ccc(S(=O)(=O)N2CCOCC2)cc1 (centres undefined)	13.7	3.1	0.1	6.5*	0.7	3.1
CCOc1cccc(=O)c2c(C)n(Cc3ccc(Cl)cc3)c(C)c12	13.7	-8.3	-0.2	1.5	x	x
COc1ccc(N=Cc2c(O)[nH]c(=S)[nH]c2=O)cc1OC	-5.5	1.9	0.0	7.2*	0.4	7.8
CC(C)N(C)C1CCN(S(=O)(=O)c2ccc([N+](=O)[O-])cc2)CC1	7.3	2.2	0.0	0.0	x	x
O=C1CC(=O)Nc2cc(S(=O)(=O)N3CCn4c3nc3ccccc34)ccc2N1	7.9	-5.7	0.2	5.9*	0.1	9.6
O=[N+]([O-])c1ccc2ncnc(N3CCN(Cc4ccc5c(c4)OCO5)CC3)c2c1	4.2	34.9*	-0.5	12.3*	1.2	3.5
CCC(C)OC(=O)C1=C(C)NC2=C(C(=O)CC(c3ccc(OC)cc3)C2)C1c1cc(OC)c(OC)cc1Br (centres undefined)	-1.8	10.7	-0.6	7.5*	2.1	6.1
COc1ccc(C2C3=C(CC(C)(C)CC3=O)Nc3nc4ccccc4n32)c(OC)c1 (centres undefined)	-11.1	-10.9	0.2	-2.4	x	x
CC(=O)Nc1ccc(NC(=O)c2cnc(-c3ccccc3)s2)cc1	5.7	-5.8	-0.1	5.9*	-0.9	-12.0
OC(COc1ccccc1CN1CCCC1)CN1CCc2ccccc2C1 (centres undefined)	-8.1	5.7	-0.1	8.9*	-0.4	-4.0
COc1ccccc1CNC(=O)Cn1cc2c(n1)CCCCCC2	-0.3	-9.7	0.1	-0.2	x	x
COCCNC(=O)[C@@H]1C[C@H](NCc2ccccc2)CN1Cc1ccccc1Cl	5.0	-3.9	1.0	8.5*	-0.3	0.5
CC(C)C[C@H]1C(=O)N2CCN(Cc3cnn(-c4ccccc4Cl)c3)C[C@@H]2C(=O)N1C	-5.1	-15.5	-0.4	5.8*	0.4	4.0
O=S(=O)(CCc1nnc(-c2ccccc2)o1)c1ccc(Br)cc1	-1.8	4.3	-0.4	1.7	x	x
CCOC(=O)CN1CCN(c2ccc(-c3cccc(C=O)c3)cn2)CC1	14.6	10.8	0.5	-0.8	x	x
COc1ccc2c(c1)O[C@H](c1ccc3c(c1)OCO3)C(OC(=O)NCc1ccc3c(c1)OCO3)C2=O (some centres undefined)	3.2	x	0.2	10.1*	0.6	1.0
CCOC(=O)CN1CC(O)=C(C=NCc2ccccc2)C1=O	16.2	-0.4	0.1	7.4*	0.5	10.0
SMILES	MITF inh	TEAD-YAP block	FBW7 activator	GPR151 activ	GPR151 confirm	GPR119 counter
CCC(C)(C)NC(=O)C(OC(=O)c1ccco1)c1ccc(OC)cc1 (centres undefined)	11.5	-4.7	0.1	1.2	x	x
COc1ccc(NC(=O)CCCN2C(=O)CCC2=O)c(OC)c1	16.1	2.8	0.1	10.3*	-0.8	1.2
COc1cc(OC)c2c(c1)C1C=CCC1C(c1ccc(OC)c([N+](=O)[O-])c1)N2 (centres undefined)	11.8	2.0	0.0	1.2	x	x
CCN(CC)C(=S)SCCC(=O)NC(=O)Nc1ccc(F)cc1	0.7	14.2	-0.5	23.8*	-0.7	-3.3
O=C(CC1OCCN(Cc2ccccc2)C1=O)Nc1ccc2c(c1)OCO2 (centres undefined)	21.3	3.4	0.3	9.9*	0.7	14.4
C=CCn1c(SC(C)C(=O)NC(N)=O)nnc1-c1ccc(C(C)(C)C)cc1 (centres undefined)	-7.1	2.2	0.0	8.2*	0.1	-3.4
Cc1ccc(NS(=O)(=O)c2c(C)ccc3nsnc23)cc1	12.5	6.4	0.7	5.2*	-1.2	-0.9
C=CCONC(=O)Cn1c(=O)sc2ccccc21	-8.7	8.6	0.7	0.2	x	x
COc1ccc(CN2CCN(C(=O)c3cccnc3)CC2)c(OC)c1	43.5	-4.4	-0.1	0.5	x	x
CC(=O)Nc1ccc(NC(=O)CSc2nnc(-c3ccncc3)n2N)cc1	15.8	2.7	0.3	5.5*	-0.6	5.9
O=C1CC(N2CCC(O)CC2)C(=O)N1c1ccc(Cl)cc1 (centres undefined)	-1.3	-4.1	0.1	4.5	x	x
COc1ccccc1C(NC(=O)c1cnccn1)c1nccn1C (centres undefined)	10.2	1.3	0.6	0.2	x	x
O=C(NC1CC1)c1ccc(-c2nc(NCc3nc4ccccc4[nH]3)c3ncn(-c4ccccc4)c3n2)cc1	-0.6	73.0*	0.8	5.0*	-0.3	4.1
O=C(c1nc2sccn2c1CNCCc1cccnc1)N1CCCC1	0.4	6.7	-0.1	11.7*	0.3	7.5
CC1=C(C(=O)Nc2c(F)cccc2F)C(c2ccc(N(C)C)cc2)C2=C(CC(C)(C)CC2=O)N1 (centres undefined)	2.4	10.6	0.0	1.6	x	x
Cc1ccccc1-n1c(=O)c2ccccc2n(Cc2cc(=O)n3ccccc3n2)c1=O	-8.5	-6.5	-0.1	-0.7	x	x
COc1ccccc1C(=O)N1CCN(Cc2ccccc2[N+](=O)[O-])CC1	-0.4	1.8	0.1	-0.9	x	x
CCOC(=O)c1c(C)oc2nc(CCl)[nH]c(=O)c12	-3.6	4.5	0.1	12.0*	-0.7	-9.2
COC(=O)c1ccccc1NC(=O)CSc1n[nH]c(-c2ccccc2)n1	11.3	4.1	0.7	5.0*	-1.4	-13.1
CCC1CCC2(CC1)SCC(=O)N2c1ccc(F)cc1 (centres undefined)	8.8	5.0	0.0	6.4*	-0.3	-7.6
Nc1cc(Sc2ccc(F)cc2)cc([N+](=O)[O-])c1	-0.8	-5.7	-0.1	5.1*	-0.2	-3.8
